Assay results: PubChem BioAssay (Tox21)
Records with an inconclusive call do not appear. The source made the active and inactive calls. Unless noted, the call rests on the fitted dose curve; in most records, active means well fitted curve in the direction sought with a large enough effect in the repeat runs; inconclusive means weak or mixed curves; inactive means no such curve, though single readings can be large; an effect the other way counts as inactive or inconclusive.

Key:
[1] = qHTS assay to identify small molecule antagonists of the estrogen receptor alpha (ER-alpha) signaling pathway using the BG1 cell line in the presence of 0.1 nM 17-beta-estradiol - cell viability counter screen (AID 1259241); further: nearly all actives have a fitted effect of over 40% in size
Method in brief: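 VM7Luc4E2 cells (endogenous ER-alpha, 4×ERE-luciferase), hormone-starved 5 days in charcoal-stripped FBS, were treated with compounds plus 0.1 nM 17beta-estradiol for 22 hr at 37C; viability read in same wells as CellTiter-Fluor live-cell protease fluorescence.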

[2] = qHTS assay to identify small molecule HDAC inhibitors (AID 1259364); further: nearly all actives have a fitted effect of over 45% in size; further: potency means the concentration at half of the fitted maximal effect
Method in brief: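 Luminescence from a cell-permeant luminogenic class I/II HDAC substrate reports endogenous deacetylase activity in intact HCT-116 cells treated with compounds for 2 h.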

[3] = qHTS assay to identify small molecule HDAC inhibitors - cell viability counter screen (AID 1259365); further: nearly all actives have a fitted effect of over 50% in size; further: potency means the concentration at half of the fitted maximal effect
Method in brief: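 Wild-type HCT-116 cells were seeded at 1,500 per well, incubated overnight at 37 C, then exposed to compounds in DMSO for 2hr. Viability was read by CellTiter-Glo luminescence after 30min at room temperature.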

[4] = qHTS assay to identify small molecule agonists of the sonic hedgehog signaling (Shh) pathway - cell viability counter screen (AID 1259366); further: nearly all actives have a fitted effect of over 50% in size; further: potency means the concentration at half of the fitted maximal effect
Method in brief: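 NIH/3T3-derived 3T3 Gli1-Luc cells (stable Gli1-responsive firefly luciferase reporter) were seeded, rested 4 hr at 37 C/5% CO2, then exposed to compounds in DMSO for 24 hr; viability was read by CellTiter-Fluor fluorescence in the same wells.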

[5] = qHTS assay to identify small molecule antagonists of the sonic hedgehog signaling (Shh) pathway - cell viability counter screen (AID 1259367); further: nearly all actives have a fitted effect of over 55% in size; further: potency means the concentration at half of the fitted maximal effect
Method in brief: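 Seed 3T3 Gli1-Luc cells at 2,000 per well; incubate 4 hr; add compound in DMSO, then conditioned medium; incubate at 37C with 5% CO2; add CellTiter-Fluor after 23 hr; read fluorescence 1 hr later.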

[6] = qHTS assay to identify small molecule agonists of the sonic hedgehog signaling (Shh) pathway (AID 1259368; calls by dose curve; further: series mostly up to about 92 µM; nearly all actives have a fitted effect of over 15% in size)
Method in brief: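 3T3Gli1-Luc (NIH/3T3 clone, stable Gli1-Luc); 4 hr pre-incubation, then cpd in DMSO 24 hr, 37 C/5% CO2; luciferase reagent 30 min RT; luminescence.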

[7] = qHTS assay to identify small molecule antagonists of the sonic hedgehog signaling (Shh) pathway (AID 1259369; calls by dose curve; further: nearly all actives have a fitted effect of over 45% in size; further: potency means the concentration at half of the fitted maximal effect)
Method in brief: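 3T3Gli1-Luc, conditioned-medium-stimulated, 24hr cpd, 37C/5% CO2; Gli1-driven firefly Luc luminescence after 30min RT with luciferase reagent. Cells plated 4hr before cpd.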

[8] = molecular target: Estrogen receptor beta (Homo sapiens) (UniProt Q92731); assay: qHTS assay to identify small molecule agonists of the estrogen receptor beta (ER-beta) signaling pathway (AID 1259377; active means well fitted activation curve with a large enough effect in the signal ratio in the repeat runs, not every such curve was filed as active; the % refers to the signal ratio)
Method in brief: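 ER-beta-UAS-bla HEK293T (GripTite) cells carrying a UAS-driven beta-lactamase reporter, in medium with 2% charcoal-stripped FBS, were exposed to compounds for 16 hr at 37C; LiveBLAzer B/G FRET substrate was then added and fluorescence read after 2 hours at room temperature.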

[9] = molecular target: Estrogen receptor beta (Homo sapiens) (UniProt Q92731); assay: qHTS assay to identify small molecule antagonists of the estrogen receptor beta (ER-beta) signaling pathway (AID 1259378; active means well fitted inhibition curve with a large enough effect in the signal ratio in the repeat runs, not every such curve was filed as active; the % refers to the signal ratio; further: potency means the concentration at half of the fitted maximal effect)
Method in brief: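 ER-beta-UAS-bla HEK293T cells in 2% charcoal-stripped FBS medium treated with compound plus 1nM final 17-beta-estradiol for 16 hr at 37C. Beta-lactamase reporter read by FRET substrate fluorescence after 2 hours at room temperature.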

[10] = qHTS assay to identify small molecule agonists of the androgen receptor (AR) signaling pathway in the presence of an antagonist - cell viability counter screen (AID 1259379); further: nearly all actives have a fitted effect of over 25% in size; further: potency means the concentration at half of the fitted maximal effect
Method in brief: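 Cells: MDA-kb2 (MMTV-luc, AR and GR elements), 3,000/well, 5 hr settle. Added: nilutamide 3.0uM final, then compounds (15 conc.). Incubation: 16 hr, 37C, no CO2. Read-out: CellTiter-Fluor, 1 hr, fluorescence.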

[11] = qHTS assay to identify small molecule agonists of the estrogen receptor beta (ER-beta) signaling pathway - cell viability counter screen (AID 1259380); further: nearly all actives have a fitted effect of over 30% in size; further: potency means the concentration at half of the fitted maximal effect
Method in brief: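 HEK293T ER-beta-UAS-bla; 2% CS-FBS; 6 hr pre-plate, 16 hr cpd at 37C/5% CO2; LiveBLAzer read first, then CellTiter-Glo 30 min RT, luminescence.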

[12] = qHTS assay to identify small molecule antagonists of the estrogen receptor beta (ER-beta) signaling pathway - cell viability counter screen (AID 1259382); further: series mostly up to about 92 µM; nearly all actives have a fitted effect of over 55% in size
Method in brief: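 Cells: ER-beta-UAS-bla HEK293T, 2,000/well, 2% CS-FBS, 6 hr settle. Cpd + E2 (1nM final), 16 hr, 37C/5% CO2. Bla FRET substrate 2 hr RT, then CellTiter-Glo 30 min RT, luminescence.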

[13] = molecular target: Estrogen receptor (Homo sapiens) (UniProt P03372); assay: qHTS assay to identify small molecule agonists of the estrogen receptor alpha (ER-alpha) signaling pathway in the presence of an antagonist (AID 1259383; calls by dose curve; further: nearly all actives have a fitted effect of over 15% in size; further: potency means the concentration at half of the fitted maximal effect; on activation: top concentration of the series differs between compounds)
Method in brief: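 VM7Luc4E2, endog. ER-alpha + 4×ERE-luc; charcoal-stripped FBS, phenol red-free, 5 d; 24hr plating; +10.0nM ICI-182,780 (final); cpds 15 conc, 22hr, 37C/5% CO2; ONE-Glo luminescence.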

[14] = qHTS assay to identify small molecule agonists or antagonists of the thyroid stimulating hormone receptor (TSHR) signaling pathway - wild type cell line counter screen (AID 1259384; calls by dose curve)
Method in brief: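 Wild-type Hek293 cells, 800/well, 18 h at 37C, then compound with Ro20-1724 for 30 min RT. cAMP by HTRF (cAMP-d2/anti-cAMP cryptate), 1 h RT, fluorescence read. 15 concentrations, triplicates.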

[15] = molecular target: Thyrotropin receptor (Homo sapiens) (UniProt P16473); assay: qHTS assay to identify small molecule antagonists of the thyroid stimulating hormone receptor (TSHR) signaling pathway (AID 1259385; calls by dose curve; further: nearly all actives have a fitted effect of over 20% in size)
Method in brief: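 TSHR-HEK293 cells (800/well) plated 18 h, then compounds with Ro20-1724 and TSH at 1.5 ng/mL final, 30 min at room temperature. cAMP quantified by HTRF (cAMP-d2/anti-cAMP-cryptate, 1 h); 15 concentrations in triplicate.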

[16] = molecular target: Androgen receptor (Homo sapiens) (UniProt P10275); assay: qHTS assay to identify small molecule agonists of the androgen receptor (AR) signaling pathway in the presence of an antagonist (AID 1259381; calls by dose curve; further: nearly all actives have a fitted effect of over 15% in size)
Method in brief: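 MDA-kb2 cells, 3,000/well, rested 5hr at 37C/0% CO2 → nilutamide 3.0uM final or buffer → compounds, 15 conc. → 16hr at 37C → ONE-Glo, 30min RT → luminescence.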

[17] = qHTS assay to identify small molecule antagonists of the androgen receptor (AR) signaling pathway using the MDA cell line in the presence of 0.5 nM R1881 - cell viability counter screen (AID 1259242); further: nearly all actives have a fitted effect of over 45% in size
Method in brief: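 Counter screen for cytotoxicity run in the same wells as the AR antagonist reporter screen: MDA-kb2 cells were treated 16 hr with test compounds and 0.5 nM R1881, then live-cell protease activity was measured by fluorescence.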

[18] = molecular target: Androgen receptor (Homo sapiens) (UniProt P10275); assay: qHTS assay to identify small molecule antagonists of the androgen receptor (AR) signaling pathway using the MDA cell line in the presence of 0.5 nM R1881 (AID 1259243); further: nearly all actives have a fitted effect of over 50% in size; further: potency means the concentration at half of the fitted maximal effect
Method in brief: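 Luciferase luminescence is the read-out: compounds are tested for suppressing 0.5 nM R1881-driven MMTV reporter activity in MDA-kb2 cells after 16 hr at 37C.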

[19] = molecular target: Estrogen receptor (Homo sapiens) (UniProt P03372); assay: qHTS assay to identify small molecule antagonists of the estrogen receptor alpha (ER-alpha) signaling pathway using the BG1 cell line in the presence of 0.1 nM 17-beta-estradiol (AID 1259244); further: nearly all actives have a fitted effect of over 50% in size; further: potency means the concentration at half of the fitted maximal effect
Method in brief: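 Cells: VM7Luc4E2, endogenous ER-alpha, 4x ERE-luc stable. Pre-culture 5 d, phenol red-free, charcoal-stripped FBS. Plated 24 h, compound + E2 0.1 nM final, 22 h 37C/5% CO2. Readout ONE-Glo luminescence.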

[20] = qHTS assay to identify small molecule phospholipidosis (PLD) inducers (AID 1259344; active means well fitted curve in the direction sought with a large enough effect; an effect the other way counts as inactive or inconclusive)
Method in brief: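 Quantitative HTS in HepG2: compound plus LipidTOX Red dye for 24 h, paraformaldehyde fixation with Hoechst 33342, widefield high-content imaging; amiodarone as positive and DMSO as negative control.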

Measured: Potency

Sequence of Thyrotropin receptor (Homo sapiens) (P16473 whole entry, looked up): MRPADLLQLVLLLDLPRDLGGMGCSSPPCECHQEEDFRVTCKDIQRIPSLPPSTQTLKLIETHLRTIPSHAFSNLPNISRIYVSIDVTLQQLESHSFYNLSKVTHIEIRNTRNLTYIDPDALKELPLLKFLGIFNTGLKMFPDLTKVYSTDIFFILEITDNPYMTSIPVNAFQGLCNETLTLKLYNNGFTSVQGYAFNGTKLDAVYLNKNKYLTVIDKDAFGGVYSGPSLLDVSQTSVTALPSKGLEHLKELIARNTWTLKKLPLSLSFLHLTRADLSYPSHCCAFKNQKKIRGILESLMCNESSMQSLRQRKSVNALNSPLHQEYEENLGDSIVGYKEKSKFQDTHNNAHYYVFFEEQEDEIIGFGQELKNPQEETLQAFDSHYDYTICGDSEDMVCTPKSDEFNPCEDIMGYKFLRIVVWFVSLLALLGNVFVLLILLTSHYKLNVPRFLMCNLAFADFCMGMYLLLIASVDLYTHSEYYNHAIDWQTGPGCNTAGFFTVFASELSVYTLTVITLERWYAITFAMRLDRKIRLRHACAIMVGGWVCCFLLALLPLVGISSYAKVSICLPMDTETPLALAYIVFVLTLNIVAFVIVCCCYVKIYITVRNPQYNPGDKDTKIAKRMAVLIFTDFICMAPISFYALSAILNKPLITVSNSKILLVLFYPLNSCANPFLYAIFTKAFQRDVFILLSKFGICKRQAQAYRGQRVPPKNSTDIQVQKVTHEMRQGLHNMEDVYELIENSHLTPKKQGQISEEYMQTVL
Sequence of Estrogen receptor beta (Homo sapiens) (Q92731 whole entry, looked up): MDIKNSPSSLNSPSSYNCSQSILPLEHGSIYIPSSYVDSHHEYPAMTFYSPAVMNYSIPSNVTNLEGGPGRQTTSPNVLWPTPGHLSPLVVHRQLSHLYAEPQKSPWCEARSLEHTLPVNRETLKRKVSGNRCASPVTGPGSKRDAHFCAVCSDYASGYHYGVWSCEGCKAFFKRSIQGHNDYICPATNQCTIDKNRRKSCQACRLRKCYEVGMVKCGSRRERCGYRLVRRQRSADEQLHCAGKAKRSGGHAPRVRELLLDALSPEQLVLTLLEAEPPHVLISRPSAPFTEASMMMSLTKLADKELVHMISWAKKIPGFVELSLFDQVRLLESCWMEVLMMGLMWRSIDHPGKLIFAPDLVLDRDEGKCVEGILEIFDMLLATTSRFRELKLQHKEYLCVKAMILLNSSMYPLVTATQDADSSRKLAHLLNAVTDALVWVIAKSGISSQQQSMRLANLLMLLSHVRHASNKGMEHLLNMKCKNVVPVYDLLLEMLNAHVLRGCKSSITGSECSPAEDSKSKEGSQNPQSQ
Sequence of Estrogen receptor (Homo sapiens) (P03372 whole entry, looked up): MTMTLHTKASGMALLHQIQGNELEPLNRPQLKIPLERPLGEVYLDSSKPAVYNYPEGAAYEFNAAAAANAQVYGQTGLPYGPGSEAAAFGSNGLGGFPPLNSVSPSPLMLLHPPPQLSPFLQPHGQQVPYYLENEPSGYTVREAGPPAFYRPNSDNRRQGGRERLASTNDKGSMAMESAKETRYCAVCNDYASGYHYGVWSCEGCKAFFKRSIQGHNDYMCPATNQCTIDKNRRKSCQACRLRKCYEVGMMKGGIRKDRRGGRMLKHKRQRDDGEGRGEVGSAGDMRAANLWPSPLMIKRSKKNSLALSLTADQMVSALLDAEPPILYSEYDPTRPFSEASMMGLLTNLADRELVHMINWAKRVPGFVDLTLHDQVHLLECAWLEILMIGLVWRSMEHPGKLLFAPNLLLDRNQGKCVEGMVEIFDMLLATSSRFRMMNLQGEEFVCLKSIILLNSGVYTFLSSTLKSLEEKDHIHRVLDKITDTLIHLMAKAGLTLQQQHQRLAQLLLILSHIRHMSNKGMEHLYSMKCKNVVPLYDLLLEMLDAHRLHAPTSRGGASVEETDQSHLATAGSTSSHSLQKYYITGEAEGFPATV
Sequence of Androgen receptor (Homo sapiens) (P10275 whole entry, looked up): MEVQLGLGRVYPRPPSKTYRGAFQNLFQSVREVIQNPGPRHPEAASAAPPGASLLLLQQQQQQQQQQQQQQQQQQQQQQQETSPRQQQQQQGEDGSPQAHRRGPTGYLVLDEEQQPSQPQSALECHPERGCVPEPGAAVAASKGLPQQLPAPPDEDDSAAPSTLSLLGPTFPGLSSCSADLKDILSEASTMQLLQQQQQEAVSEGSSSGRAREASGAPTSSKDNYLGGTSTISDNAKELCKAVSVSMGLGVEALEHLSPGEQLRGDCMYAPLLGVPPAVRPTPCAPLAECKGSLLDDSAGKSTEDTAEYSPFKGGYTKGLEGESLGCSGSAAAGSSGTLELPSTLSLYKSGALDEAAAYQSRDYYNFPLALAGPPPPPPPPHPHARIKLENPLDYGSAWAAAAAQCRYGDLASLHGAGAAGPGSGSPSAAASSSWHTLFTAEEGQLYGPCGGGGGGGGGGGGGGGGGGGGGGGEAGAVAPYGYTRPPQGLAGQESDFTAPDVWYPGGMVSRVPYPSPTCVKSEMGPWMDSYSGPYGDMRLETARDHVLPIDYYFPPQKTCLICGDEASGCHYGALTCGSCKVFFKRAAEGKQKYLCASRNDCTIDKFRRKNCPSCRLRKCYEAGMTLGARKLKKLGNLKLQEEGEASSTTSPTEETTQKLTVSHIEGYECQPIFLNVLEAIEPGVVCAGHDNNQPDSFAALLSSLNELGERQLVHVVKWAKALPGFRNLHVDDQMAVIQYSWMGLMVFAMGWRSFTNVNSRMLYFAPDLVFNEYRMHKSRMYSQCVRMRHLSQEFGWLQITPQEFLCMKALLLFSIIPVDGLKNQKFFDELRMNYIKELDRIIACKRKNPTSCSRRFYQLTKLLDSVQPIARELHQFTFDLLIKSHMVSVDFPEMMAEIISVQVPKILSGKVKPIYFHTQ

CC1(C)[C@H](C=C(Cl)Cl)[C@@H]1C(=O)O[C@@H](C#N)c1cccc(Oc2ccccc2)c1
not listed: [16] | [17] | [18] | [19] | [20]
inactive: all other assays above

CCCCN(N=O)C(=N)N[N+](=O)[O-]
inactive: [1] | [2] | [3] | [4] | [5] | [11] | [16] | [12] | [14]
active: [7] 27.9 µM

Cc1ccc2ccccc2c1
not listed: [1] | [20]
inactive: all other assays above

CC(=O)c1cc2c(cc1C)C(C)(C)C(C)CC2(C)C (stereo unspecified)
inactive: [1] | [2] | [3] | [4] | [5] | [7] | [8] | [12] | [14]

CCOP(=S)(OCC)SCn1nnc2ccccc2c1=O
active: [19] 48.6 µM | [9] 68.6 µM
not listed: [1] | [7] | [8] | [10] | [16] | [18] | [20]
inactive: all other assays above

CN(N=O)c1ccc([N+](=O)[O-])cc1
inactive: [1] | [2] | [3] | [4] | [6] | [7] | [11] | [12] | [13]

CCCCCC[N+](=O)[O-]
not listed: [1] | [6] | [10] | [13] | [19] | [20]
inactive: all other assays above

ClCc1ccccc1
inactive: [1] | [2] | [3] | [4] | [6] | [9] | [10] | [12] | [13] | [14] | [15]

O=C(NC(=O)c1c(F)cccc1F)Nc1cc(Cl)c(Oc2ncc(C(F)(F)F)cc2Cl)c(Cl)c1
active: [18] 26.1 µM | [19] 29.3 µM | [7] 23.3 µM
not listed: [1] | [5] | [9] | [10] | [11] | [20]
inactive: all other assays above

CCCCCCCCCCOC(=O)c1ccccc1C(=O)OCCCCCCCCCC
not listed: [1] | [5] | [8] | [9] | [20]
inactive: all other assays above

O=C(N[C@H](c1ccccc1)[C@@H]1CN2CCC1CC2)c1c(Cl)ccc(C(F)(F)F)c1Cl
inactive: [1] | [2] | [3] | [8] | [14] | [15]
active: [4] 39.2 µM | [7] 13.9 µM | [9] 39.2 µM

Nc1ccc(N=Nc2ccc(-c3ccc(N=Nc4c(S(=O)(=O)O)cc5cc(S(=O)(=O)O)c(N=Nc6ccccc6)c(O)c5c4N)cc3)cc2)c(N)c1
active: [2] 15.7 µM | [3] 17.6 µM | [4] 17.6 µM | [5] 19.7 µM | [10] 17.6 µM
inactive: [17] | [19] | [6] | [8] | [12] | [13]

CCOC(=O)CBr
not listed: [5] | [13] | [16] | [17] | [18] | [19] | [20]
inactive: all other assays above

Cc1ccccc1C(=O)Nc1cccc(OC(C)C)c1
active: [11] 19.3 µM
not listed: [1] | [7] | [8] | [12] | [20]
inactive: all other assays above

Clc1ccc(C(OCCN2CCCCC2)c2ccccc2)cc1 (stereo unspecified)
active: [11] 18.8 µM
not listed: [1] | [7] | [10] | [16] | [18]
inactive: all other assays above

O=C(O)COc1ccc(Cl)cc1
not listed: [1] | [8] | [10] | [11] | [16] | [18] | [20]
inactive: all other assays above

O=[N+]([O-])c1cc(C(F)(F)F)cc([N+](=O)[O-])c1Cl
active: [4] 30.8 µM | [5] 24.4 µM | [11] 54.7 µM
inactive: [1] | [2] | [3] | [6] | [13] | [14] | [15]

c1cc2ccc3cccc4ccc(c1)c2c34
inactive: [17] | [19] | [20] | [2] | [3] | [4] | [5] | [6] | [16] | [15]
active: [18] 16.1 µM | [13] 64.1 µM

N#CCc1ccccc1
not listed: [1] | [7] | [16] | [18] | [20]
inactive: all other assays above
